Screen size: about 47,000 compounds; about 2,800 (6%) were called active. The entries come from a sample that favours actives as a whole. Values without a mark were called inactive. Cut-off read from the data, not from the text of the source: active = z-score above about 3 (passing the limit was not always enough); inactive = the rest.

This experiment deals with Endoribonuclease Dicer (Homo sapiens) (UniProt Q9UPY3). Nature of the experiment: inhibitors of Dicer pre-microRNA processing, primary screen, biochemical, cat-ELCCA, chemiluminescence (AID 1347074).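 Note: plate controls were vehicle for no effect and no enzyme for full effect; higher signal means more uncleaved substrate so more Dicer inhibition.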 The settings on record: cat-ELCCA pre-miR-21 Dicer processing, at 25 µM, active compounds read high.
Endoribonuclease Dicer (Homo sapiens), sequence (Q9UPY3 whole entry, looked up): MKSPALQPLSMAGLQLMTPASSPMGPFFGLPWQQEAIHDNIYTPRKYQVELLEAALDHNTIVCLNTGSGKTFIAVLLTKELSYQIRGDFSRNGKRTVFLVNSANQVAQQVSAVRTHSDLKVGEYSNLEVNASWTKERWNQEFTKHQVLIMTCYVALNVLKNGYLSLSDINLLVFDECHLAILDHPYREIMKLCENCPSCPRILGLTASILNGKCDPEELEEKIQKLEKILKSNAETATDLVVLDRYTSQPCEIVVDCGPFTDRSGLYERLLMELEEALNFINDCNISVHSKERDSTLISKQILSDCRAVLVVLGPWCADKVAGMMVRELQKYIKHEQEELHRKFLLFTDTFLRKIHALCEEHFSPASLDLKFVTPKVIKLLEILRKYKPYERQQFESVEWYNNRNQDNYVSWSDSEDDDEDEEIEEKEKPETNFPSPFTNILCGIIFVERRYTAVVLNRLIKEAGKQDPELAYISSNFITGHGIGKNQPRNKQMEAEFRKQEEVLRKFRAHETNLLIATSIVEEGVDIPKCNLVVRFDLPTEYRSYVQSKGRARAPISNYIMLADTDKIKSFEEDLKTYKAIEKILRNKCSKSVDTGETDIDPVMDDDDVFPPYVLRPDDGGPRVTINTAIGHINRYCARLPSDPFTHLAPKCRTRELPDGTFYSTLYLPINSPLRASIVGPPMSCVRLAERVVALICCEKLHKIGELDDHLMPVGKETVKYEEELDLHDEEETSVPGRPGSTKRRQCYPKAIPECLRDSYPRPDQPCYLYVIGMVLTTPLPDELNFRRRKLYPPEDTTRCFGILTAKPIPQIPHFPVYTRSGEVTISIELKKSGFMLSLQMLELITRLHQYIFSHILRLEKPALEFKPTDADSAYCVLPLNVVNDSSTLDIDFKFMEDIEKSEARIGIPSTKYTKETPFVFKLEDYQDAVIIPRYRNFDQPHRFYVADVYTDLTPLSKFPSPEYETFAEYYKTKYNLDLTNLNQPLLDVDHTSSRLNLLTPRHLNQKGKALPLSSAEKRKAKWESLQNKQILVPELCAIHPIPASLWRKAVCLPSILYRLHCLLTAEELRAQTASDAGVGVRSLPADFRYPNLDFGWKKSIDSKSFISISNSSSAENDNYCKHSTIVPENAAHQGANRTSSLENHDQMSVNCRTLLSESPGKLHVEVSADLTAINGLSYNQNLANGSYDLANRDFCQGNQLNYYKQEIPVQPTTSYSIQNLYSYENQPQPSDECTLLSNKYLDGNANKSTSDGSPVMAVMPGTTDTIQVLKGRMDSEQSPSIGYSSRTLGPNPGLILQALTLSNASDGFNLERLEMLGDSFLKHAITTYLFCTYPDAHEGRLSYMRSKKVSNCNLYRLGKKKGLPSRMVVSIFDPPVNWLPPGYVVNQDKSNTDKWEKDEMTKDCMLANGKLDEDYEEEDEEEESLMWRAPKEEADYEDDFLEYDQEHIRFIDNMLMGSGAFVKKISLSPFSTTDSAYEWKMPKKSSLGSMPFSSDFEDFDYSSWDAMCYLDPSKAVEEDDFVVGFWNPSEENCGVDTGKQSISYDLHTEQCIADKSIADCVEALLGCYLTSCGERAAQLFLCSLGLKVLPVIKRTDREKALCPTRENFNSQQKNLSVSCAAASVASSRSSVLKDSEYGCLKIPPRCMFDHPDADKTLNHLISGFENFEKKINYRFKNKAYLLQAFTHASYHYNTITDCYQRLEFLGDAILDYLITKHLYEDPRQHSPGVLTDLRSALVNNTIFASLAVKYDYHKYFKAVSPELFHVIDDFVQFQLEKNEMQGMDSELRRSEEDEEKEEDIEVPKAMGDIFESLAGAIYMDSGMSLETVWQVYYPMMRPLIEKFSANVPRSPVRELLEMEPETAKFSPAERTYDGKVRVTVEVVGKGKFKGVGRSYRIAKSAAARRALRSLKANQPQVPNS
On to `Nc1cc(=O)[nH]c(SCC(=O)Nc2ccccc2F)n1`, for which the z-score was 1.47.
Consider `CCCCn1nnc2sc3c(c2c1=O)CCCC3`, for which the z-score was -0.96.
Turning to `N#C/C(=C\N1CCc2ccccc21)C(=O)c1cccc(C(F)(F)F)c1`, the z-score is -2.08.
The value for `O=[N+]([O-])c1ccc(S(=O)(=O)c2ccccc2)cc1OS(=O)(=O)c1ccc(Cl)cc1` was 0.46.
For `COc1ccc(-c2cc(C(F)(F)F)n3ncnc3n2)cc1OC` the value was 4.99 (active); for `Cc1ccc(O)c(C2=NN3C(C2)c2cc(Cl)ccc2OC3c2ccncc2)c1` (stereo not drawn), -0.01.
For `O=C1c2oc3ccccc3c(=O)c2C(c2cccc(O)c2)N1Cc1ccccc1` (stereo not drawn) the value was 0.58; for `O=C(Nc1ccc2oc(-c3ccncc3)nc2c1)c1sc2ccccc2c1Cl`, 0.13.
In the case of `COc1cc(C2C3=C(CC(C)(C)CC3=O)NC3=C2C(=O)CC(C)(C)C3)ccc1O`, the z-score was 1.78.
For `CCn1c(=O)c2c(n3c(SCC(N)=O)nnc13)-c1ccccc1CC21CCCCC1`, the z-score is 5.92 (active).
For `c1coc(CNc2ncnc3ccccc23)c1` the value was -1.16; for `CC1=N/C(=C/c2ccccc2Cl)C(=O)O1`, 3.5 (active); for `CN(C)/C=C/c1nnnn1-c1ccc(Br)cc1`, 2.13.
The value for `COc1ccc2c(c1)CCc1sc(N)nc1-2` was -2.97.
The value for `CCOC(=O)C1=C(c2ccccc2)Nc2nc3ccccc3n2C1c1ccc(O)c(OCC)c1` (stereo not drawn) was -6.05; that for `Cc1ccc(-n2nnnc2-c2ccc(Cl)c(Cl)c2)c(C)c1` was -1.31.
For the compound `O=C(O)C1C2C=CC(C2)C1C(=O)N1CCN(CCO)CC1` (stereo not drawn), the z-score is 3.56 (active).
For `CCc1nc(-c2ccc(-c3ccccc3)nc2OC)no1` the value was 0.85; for `CN(C)/C=C1\C(=O)c2ccc(Cl)cc2N(Cc2c(F)cccc2Cl)S1(=O)=O`, -0.82; for `O=C1CC(c2nc3ccccc3n2Cc2ccc(F)cc2)CN1c1ccccc1` (stereo not drawn), 5.55 (active).
For `CC1(C)CC(=O)C=C(Nc2cc(-c3ccc(Cl)cc3)[nH]n2)C1` the value was 2.1.
The value for `COc1ccc(C2=Nc3ccccc3SC(c3ccc(OC)c(O)c3)C2)c(O)c1` (stereo not drawn) was -0.56; that for `COc1ccc(-c2cc3nccc(-c4cc(F)ccc4O)n3n2)cc1` was 1.88.
Consider `Cc1ccc(NC(=O)C/C(N)=N/O)cc1Cl`, for which the z-score was 1.48.
For `Cc1ccc(C(=O)NNc2ncnc3sccc23)cc1` the value was 0.13.
The value for `O=C1COCC(=O)N1c1ccc2c(c1)OCO2` was 3.01 (active); that for `Cc1cccc(C)c1NC(=S)N1CCc2ccccc2C1` was -2.91.
For `O=C1c2ccccc2C(=O)C1c1ccccc1` the value was 0.31.

Values taken from PubChem BioAssay AID1347074 (Center for Chemical Genomics, University of Michigan, 2019).
